Experimental data: PubChem BioAssay AID589 (National Center for Advancing Translational Sciences (NCATS), 2007)
About 6,200 (11%) of roughly 59,000 compounds were called active. Another 9% or so got no clear call; they are omitted. No stated cut-off is given here; in the data, active means max dye-equivalent concentration above about 10 nM; inconclusive means mostly about 1.1 nM to 9.6 nM; inactive means weaker than that. The list comes from a sample in which actives are over-represented; it also holds similar structures and randomly drawn compounds. Where a structure was tested more than once in an assay, its records may differ in their call.

Assay: qHTS Assay for Spectroscopic Profiling in 4-MU Spectral Region
Settings: compound autofluorescence, 340/450 nm, 4-MU equivalents; hits give high values
Method in brief: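 Compounds in 100 mM Tris, pH 8.0, sat 15 min at room temperature before fluorescence was read at 340 nm excitation/450 nm emission; a per-plate six-point 4-MU standard curve converted signals to dye-equivalent concentration at each compound concentration.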

Structure (SMILES)	max dye-equivalent concentration	outcome
CCc1ccc(CCC(=O)Nc2ccc(S(N)(=O)=O)cc2)o1	inactive	
c1ccc2c(Nc3ccncc3)nc(-c3ccc4c(c3)OCO4)nc2c1	19 nM (active)	
COc1ccc2[nH]c3cc4c(=O)c5cc(OC)ccc5[nH]c4cc3c(=O)c2c1	inactive	
COC(=O)c1cn(CC(=O)NCc2cccs2)c2ccccc12	inactive	
CCOc1cc(C)c(Cl)cc1S(=O)(=O)n1nnc2ccccc21	inactive	
Fc1ccccc1OCCSc1nc2ccccc2o1	inactive	
CCCn1c(SCC(N)=O)nnc1C(C)C	inactive	
COc1ccccc1Nc1ncc(C(C)=O)c(C)n1	inactive	
COCCCNC(=O)C1CC(=O)N(c2ccc(C)cc2)C1 (configuration not stated)	inactive	
CC(=O)c1c(N2CCOCC2)nc(=S)n(-c2cc(C)ccc2C)c1C	inactive	
Cn1c(SCc2c(F)cccc2Cl)nnc1-c1cnccn1	17 nM (active)	
CCn1c(SCC(=O)NCc2ccco2)nnc1-c1ccc(N)cc1	inactive	
CCOc1ccc2nc(NCCNS(=O)(=O)c3ccccc3)c(C#N)cc2c1	110 nM (active)	
O=C(CC1NCCNC1=O)Nc1ccc(Oc2ccccc2)cc1 (configuration not stated)	inactive	
O=C(O)Cc1ccc(-c2ccccc2)cc1	49 nM (active)	inactive
COc1ccccc1CN1CC2(CCN(S(=O)(=O)c3ccccc3)CC2)C1	inactive	
c1cncc(CNc2ccnc(-c3ccc4c(c3)OCO4)n2)c1	14 nM (active)	
CC(C)c1ccc(N2CC(C(=O)Nc3nccs3)CC2=O)cc1 (configuration not stated)	inactive	
O=C(CN1C(=O)CCS(=O)(=O)c2ccccc21)NCc1ccc(F)cc1	inactive	
COc1ccc(CN2CC(C(=O)NCCN3CCN(c4ccccc4F)CC3)CC2=O)cc1 (configuration not stated)	inactive	
COc1ccccc1N1CCN(C(=O)c2ccc(S(=O)(=O)N3CCCCC3)cc2)CC1	inactive	
Cc1nc2c(c(=O)n1Cc1ccco1)c1nc3ccccc3nc1n2Cc1ccccc1	93 nM (active)	

Structure (SMILES)	max dye-equivalent concentration	outcome
CCc1nnc(NC(=O)CSc2nnc(Cc3ccccc3)n2-c2ccc(OC)cc2)s1	inactive	
O=C(CN1C(=O)NC2(CCCCC2)C1=O)NCCC1=CCCCC1	inactive	
O=C(CS(=O)(=O)Cc1ccccc1)NCC1CCCO1 (configuration not stated)	inactive	
Cc1ccc(C)c(NC(=O)C2CC(=O)N(C(C)C)C2)c1 (configuration not stated)	inactive	
CN(CC(=O)NC1CCCCC1)S(=O)(=O)c1ccc(Br)s1	inactive	
Cc1cc(C(F)(F)F)n2ncc(-c3ccccc3)c2n1	12 nM (active)	
c1ccc(-c2[nH]ncc2-c2nc3ccccc3[nH]2)cc1	inactive	
CCCCNc1nc2ccccc2nc1NS(=O)(=O)c1cccs1	45 nM (active)	
Cc1nnc2sc(-c3ccco3)nn12	inactive	
CCOC(=O)N1CCN(C(=O)CN(C2CCCCC2)S(C)(=O)=O)CC1	inactive	
Cc1cc(C(=O)Nc2c(C)n(C)n(-c3ccccc3)c2=O)cs1	inactive	
Cc1cccc(-n2ncc3c(N4CCc5ccccc54)ncnc32)c1	18 nM (active)	
O=C(CNS(=O)(=O)c1cccc(C(F)(F)F)c1)Nc1ccccc1F	inactive	
Cc1cc(C)n(C(=O)c2ccc(S(=O)(=O)N3CCCC3)cc2)n1	inactive	
COC(=O)[C@H](C)NC(=O)Nc1ccc(OC(F)(F)F)cc1	inactive	
O=S(=O)(/C=C/c1ccccc1)NCCc1ccccn1	inactive	
COCc1[nH]nc2c1C(C1C=CCCC1)C(C#N)=C(N)O2 (configuration not stated)	inactive	
O=C(NCCN1CCOCC1)c1c(F)c(F)c(F)c(F)c1F	inactive	
c1ccc2c(NCC3CCCO3)nc(-c3ccncc3)nc2c1 (configuration not stated)	inactive	
CCNCc1cc2cc(C)ccc2[nH]c1=O	49 nM (active)	
O=C(C1CCN(S(=O)(=O)c2cccs2)CC1)N1CCCCCC1	inactive	
COC(=O)Nc1nc2ccc(Sc3ccccc3)cc2[nH]1	14 nM (active)	

Structure (SMILES)	max dye-equivalent concentration	outcome
C[C@H](NC(=O)NCCc1ccccc1)C(=O)O	inactive	
Cc1ccc(C(=O)NCC2CCCO2)o1 (configuration not stated)	inactive	
Cc1cc(N2CCN(Cc3ccc4c(c3)OCO4)CC2)n2ncnc2n1	inactive	
N#Cc1c(N)sc2c1CCN(C(=O)OCc1ccccc1)C2	inactive	
CN1CCc2c(sc3c2c(NCc2ccco2)nc2nnnn23)C1	380 nM (active)	
Cn1c(=O)n(C)c2cc(CNc3ccc(N4CCOCC4)c(C(=O)O)c3)ccc21	18 nM (active)	
CC(=NCC1CCCO1)c1c(O)[nH]c(=O)[nH]c1=O (configuration not stated)	inactive	
COc1ccc(CNc2ncncc2-c2ccccc2OC)c(OC)c1	inactive	
Cc1cccn2c(=O)c3cc(C#N)c(=O)n(CCCN4CCOCC4)c3nc12	8300 nM (active)	
Cc1c(NC(=O)c2cccnc2)c(=O)n(-c2ccccc2)n1C	inactive	
Cc1ccc(-c2c3c(=O)n(C)c(=O)n(C)c3cn2-n2cnnc2)cc1	inactive	
CCOc1ccc2nc(N3CCCN(C(=O)Nc4ccccc4C)CC3)c(C#N)cc2c1	16 nM (active)	
CC(=O)Nc1ccc(S(=O)(=O)Nc2cccc(NC(=O)C(C)(C)C)c2)cc1	inactive	
CCCCn1c(SCc2ncc(-c3ccccc3)o2)nc2cc(S(N)(=O)=O)ccc21	inactive	
O=C(CSc1nnc(-c2ccccn2)n1-c1ccccc1)Nc1ccc2c(c1)OCO2	inactive	
Cn1c(-c2ccc(F)cc2)cnc1SCC(=O)NCc1ccco1	inactive	
COC(=O)NC1(C(F)(F)F)NC(=O)N(C2CCCCC2)C1=O (configuration not stated)	inactive	
O=C(Nc1cccnc1)c1ccc2c(c1)OCO2	inactive	
CCOC(=O)c1cnc(-n2nc(C)cc2C)nc1-n1nc(C)cc1C	inactive	
COc1ccc(N2CCN(C(=O)CSc3ncnc4c3cnn4-c3ccc(OC)cc3)CC2)cc1	inactive	
Cc1ccc(NC(=O)CCN2CCc3ccccc3C2)cc1	inactive	
O=c1[nH]c(-c2ccccc2)c(-c2ccccc2)[nH]1	18 nM (active)	

Structure (SMILES)	max dye-equivalent concentration	outcome
C[C@H](CCC(=O)NCC(=O)O)[C@H]1CC[C@H]2[C@H]3[C@@H](C[C@@H](O)[C@]12C)[C@]1(C)CC[C@H](O)C[C@@H]1C[C@@H]3O	inactive	
COCCCNC(=O)c1ccc(CNS(=O)(=O)c2ccc(NC(C)=O)cc2)cc1	inactive	
COCCn1c(C)cc(C(=O)CSc2ncnc3sc4c(c23)CCC4)c1C	inactive	
Cc1cccc2cc(CN(Cc3ccc4c(c3)OCO4)Cc3nnnn3C3CCCC3)c(=O)[nH]c12	inactive	
CN(c1nc2ccccc2n2c(-c3ccco3)nnc12)S(=O)(=O)c1ccccc1	39 nM (active)	
Cc1c(C(=O)N2CCOCC2)[nH]c2ccc(OCc3ccccc3)cc12	inactive	
Cc1cc(C)c2c(n1)nn1c(-n3ccnc3)cc(C)nc21	240 nM (active)	
Cn1cccc1C(=O)Nc1nccs1	inactive	
Cc1cc(C(=O)NCCCc2ccccc2)no1	inactive	
CCOc1ccc(NC(=O)CC2NCCNC2=O)cc1 (configuration not stated)	inactive	
Cc1ccc(NC(=O)c2nc[nH]c2C(=O)N2CCCCC2)c(C(=O)c2ccccc2)c1	inactive	
COC(C)(C)[C@]12CC(O)(C(C)C)ON1[C@H]1CCCCC1N2O (some centres not stated)	inactive	
CCCn1c(=NC(C)=O)c(C(=O)OCC)cc2c(=O)n3ccccc3nc21	3500 nM (active)	
C/C(O)=C\c1nc(=O)c2c(C)cc(C)nc2n1-c1ccccc1	43 nM (active)	
CCOC(=O)c1ccc(CS(=O)c2ccc(Cl)cc2)o1 (configuration not stated)	inactive	
CC(Sc1sc(=S)sc1SC(C)C(=O)O)C(=O)O (configuration not stated)	inactive	
O=C(c1cc(C(F)(F)F)cc(C(F)(F)F)c1)N1CCC[C@@]2(CCN(c3ccccn3)C2)C1	inactive	
CC1CCCN(C(=O)Cn2c(=O)oc3ccccc32)C1 (configuration not stated)	inactive	
Cc1cc(NC(=O)c2cnn3cccnc23)n(-c2ccccc2)n1	inactive	
CCOC(=O)CSc1nc2c(c(=O)n(Cc3ccccc3Cl)c(=O)n2C)n1C	inactive	
COc1ccccc1-n1cnc2cc(C(=O)NCC3CCCO3)ccc21 (configuration not stated)	inactive	
COc1ccc(Cl)cc1NC(=O)C1CC(=O)N(c2ccc(F)cc2)C1 (configuration not stated)	inactive	

Structure (SMILES)	max dye-equivalent concentration	outcome
COc1ccc(OC)c2c(N)c(C#N)c(C(F)(F)C(F)(F)F)nc12	140 nM (active)	
O=C(Nc1nn(Cc2ccccc2F)cc1Br)c1cccs1	inactive	
COc1ccc(CCNC(=O)CSc2nnc(-c3cccc(F)c3)o2)cc1OC	inactive	
CCCCCOC(=O)NCCOC(=O)Nc1ccc(C(=O)OCC)cc1	inactive	
CCn1cc(C(=O)NCc2ccc3c(c2)OCO3)c2cc(OC)c(OC)cc2c1=O	inactive	
O=C(Nc1ccc2c(c1)OCCO2)C1CCCN(c2ncccn2)C1 (configuration not stated)	inactive	
O=c1[nH]c(=O)c2nc3ccccc3nc2[nH]1	210 nM (active)	
Cc1c(S(=O)(=O)O)ccc(N=Nc2c(O)c(C(=O)O)cc3ccccc23)c1Cl	11 nM (active)	
O=C(c1ccco1)N1CCN(C(=O)c2ccc(COc3ccc(F)cc3)o2)CC1	inactive	
CCNc1ncc2ncc(=O)n(CCc3ccccc3)c2n1	75 nM (active)	
CC(C)c1ccc(-c2nn[nH]n2)cc1	inactive	
O=S(=O)(c1ccc(Sc2nnc3ccccn23)nc1)N1CCOCC1	inactive	
O=C(O)Cc1ccc(NC(=O)c2cccs2)cc1	inactive	
COC(=O)c1ccccc1NC(=O)C1CCN(S(=O)(=O)c2cc(OC)ccc2OC)CC1	inactive	
c1ccc(CCN2CCN=C2Cc2ccccc2)cc1	inactive	
O=S(=O)(NCc1cccnc1)c1ccc(Br)s1	inactive	
CCOc1cc(S(=O)(=O)NCc2ccc3c(c2)OCO3)ccc1F	inactive	
O=C(CSc1nnc(-c2ccc(NS(=O)(=O)c3ccccc3)cc2)o1)NCC1CCCO1 (configuration not stated)	inactive	
